In PubChem BioAssay AID743025 (Vanderbilt Specialized Chemistry Center, 2013):
Unmarked numbers belong to inactive results.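 Rule for the calls: active = IC50 below 10 µM at human M5 in a calcium flux test, acting as a negative modulator; inactive = the rest.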

Biological target: Muscarinic acetylcholine receptor M5 (Homo sapiens) (UniProt P08912)
Assay: M5 muscarinic receptor negative allosteric modulators, cell-based, single concentration, human M5 (AID 743025)
Details: CHO-K1 hM5, ACh EC80 calcium flux, Fluo-4; at 10 µM; stronger effect = lower value

Chain of Muscarinic acetylcholine receptor M5 (Homo sapiens) (P08912 whole entry, looked up): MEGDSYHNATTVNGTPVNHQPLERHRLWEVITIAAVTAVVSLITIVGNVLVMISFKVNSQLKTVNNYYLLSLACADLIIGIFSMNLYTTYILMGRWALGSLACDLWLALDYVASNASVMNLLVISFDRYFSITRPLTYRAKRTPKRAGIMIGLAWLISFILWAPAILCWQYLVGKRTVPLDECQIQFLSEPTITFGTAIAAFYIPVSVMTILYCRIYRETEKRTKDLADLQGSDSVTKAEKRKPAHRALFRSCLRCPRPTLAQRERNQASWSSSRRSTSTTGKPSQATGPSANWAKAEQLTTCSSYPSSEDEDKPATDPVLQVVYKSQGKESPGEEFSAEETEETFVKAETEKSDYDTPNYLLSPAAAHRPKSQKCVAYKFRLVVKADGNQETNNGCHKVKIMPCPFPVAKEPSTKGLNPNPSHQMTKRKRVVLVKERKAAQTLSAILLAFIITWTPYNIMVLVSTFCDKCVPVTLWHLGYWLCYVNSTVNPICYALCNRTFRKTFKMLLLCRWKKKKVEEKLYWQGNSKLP

Row | SMILES | activity remaining [%]
1 | O=C1c2ccccc2C2(c3ccc(Cl)cc3)NCCN12 (configuration not stated) | 78.7
2 | O=C1c2ncccc2C2(c3ccccc3)NCCN12 (configuration not stated) | 67.2
